Bioassay records as filed in PubChem BioAssay.
Shown are actives, neighbours in structure and some others; about 4.1% of the full set was active somewhere.
hcDAF-12 act: H. contortus DAF-12 activation, primary screen | HEK293 hcDAF-12 lit1-tk-luc reporter, luminescence; 0% DMSO, 100% Δ7-dafachronic acid | activation, % at 6.8 µM | hit rate 1.4% among 370,000 | AID 652067;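 active means activation above the mean of all tested compounds plus 3 SD, cut at about 5.5% in these data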;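 further: 100% = response to 3 µM Δ7-dafachronic acid high control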
ssDAF-12 act: activates DAF-12 receptor from parasite S. stercoralis; activation, % at 6.8 µM; hit rate 1% among 370,000; HEK293 ssDAF-12/GRIP1 lit1-tk-luc reporter, luminescence; % of 3 µM dafachronic acid response; AID 652126;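 active means activation above the mean over all tested compounds plus 3 SD, cut at about 0.9% in these data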;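 further: 0% = DMSO-only wells and 100% = 3 µM delta7-dafachronic acid wells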
hgDAF12 agonist: hgDAF-12 agonism, primary luciferase screen; HEK293 GAL4-hgDAF12 UAS-luciferase reporter, agonist luminescence; normalized to butyrate control; activation, % at 6.8 µM; hit rate 1.8% among 370,000;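 active means activation above a cutoff set at the mean of all screened compounds plus 3 SD, cut at about 10% in these data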;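 further: 0% = DMSO wells and 100% = sodium butyrate wells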
DAX1 inh-1: inhibitors of DAX1 repression of SF-1 activated StAR promoter | HEK293T StAR-luciferase reporter, SF-1/DAX-1 repression relief | inhibition, % at 6.8 µM | hit rate 1.1% among 370,000;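 active means inhibition above the mean over all tested compounds plus 3 SD, cut at about 3.6% in these data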;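 further: 0% = DAX-1 cells with DMSO and 100% = cells lacking DAX-1 with DMSO; higher inhibition means more luminescence from relief of DAX-1 repression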
DAX1 inh-2: inhibitors of human orphan nuclear receptor DAX1 (NR0B1). P51843. HEK293 Gal4-DAX1 luciferase reporter, luminescence. inhibition, % at 6.75 µM. hit rate 0.99% among 340,000. AID 504766;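 active means inhibition above the mean over all tested compounds plus 3 SD, cut at about 4.2% in these data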;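 further: 0% = DAX1-transfected cells with DMSO and 100% = empty-vector control cells with DMSO; inhibition shows as a rise in luminescence from relieved DAX1 repression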
LXRb hcDAF ctr: LXR-beta agonism as hcDAF-12 counter-screen. shares compounds with hcDAF-12 act. HEK293 Gal4-LXR tk-luc reporter, luminescence, 24 h; normalized: DMSO 0%, positive control 100%. activation, % at 6.8 µM. 3,400 tested, under 10 active. AID 743027;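 active means mean percent activation of the reporter above a cutoff set as the average over tested compounds plus their standard deviation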
Target sequence (P55055 whole entry, looked up, the tested form may be a part): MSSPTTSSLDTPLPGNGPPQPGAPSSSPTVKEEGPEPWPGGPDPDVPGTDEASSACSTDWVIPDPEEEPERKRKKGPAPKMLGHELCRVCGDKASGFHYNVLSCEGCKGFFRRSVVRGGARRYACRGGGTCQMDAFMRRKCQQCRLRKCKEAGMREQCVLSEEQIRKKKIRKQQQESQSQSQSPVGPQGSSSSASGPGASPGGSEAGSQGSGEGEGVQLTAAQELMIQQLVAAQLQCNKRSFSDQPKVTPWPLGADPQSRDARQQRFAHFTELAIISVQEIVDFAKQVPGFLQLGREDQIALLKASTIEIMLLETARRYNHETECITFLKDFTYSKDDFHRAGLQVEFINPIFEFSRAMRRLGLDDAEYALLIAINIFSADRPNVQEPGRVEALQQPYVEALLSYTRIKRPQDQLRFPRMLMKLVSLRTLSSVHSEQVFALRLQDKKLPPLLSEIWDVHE
hcDAF12 conf: hcDAF-12 agonism, confirmation assay. shares compounds with hcDAF-12 act. HEK293 hcDAF-12 lit1-tk-luc reporter, luminescence; % of Δ7-dafachronic acid response. activation, % at 6.8 µM. hit rate 61% among 3,400. AID 743032;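 active means mean activation across triplicate tests above the threshold derived from the earlier primary screen, cut at about 5.5% in these data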;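 further: 0% = DMSO only wells and 100% = 3 µM Δ7-dafachronic acid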
Starred values were filed as active, the others as inactive; . = not tested or not shown.

SMILES	hcDAF-12 act	ssDAF-12 act	hgDAF12 agonist	DAX1 inh-1	DAX1 inh-2	LXRb hcDAF ctr	hcDAF12 conf
CSCCC(NC(=O)OCc1ccccc1)C(=O)NC(Cc1c[nH]c2ccccc12)C(=O)O (stereo unspecified)	-1	0	-2	0	.	.	.
COc1ccc(N=Cc2[nH]c3ccccc3c2O)cc1	12*	1	8	0	1	1	9.6*
CCCCN(C)CCCNC(=O)c1cc(Nc2ccc(OC)c(OC)c2)nc2ccccc12	7.8*	0	1	1	0	0	1
COc1ccc(/C=C2\CCc3ccccc3C2=O)cc1O	8.5*	1	6	0	-2	1	6.9*
CC1=C[C@]2(C[N+](Cc3ccccc3)=C(N)N2)n2c(=O)n(-c3ccccc3)c(=O)n2C1	-3	-2	-2	0	.	.	.
COC(=O)c1ccc2nc(C3CCCCC3)c(CC(C)(C)C)n2c1	-1	-1	-1	-1	.	.	.
CC(=O)Oc1ccc(C(=O)Nc2ccc3c(c2)OCCO3)cc1	9.1*	1	11*	3	2	2	8.5*
COc1ccccc1C(=O)Nc1cc(Cl)ccc1O	9.8*	0	3	0	0	0	5.8*
O=C(NNc1ccccc1Br)C(=O)n1ccc2ccccc21	7.6*	0	1	0	0	0	2
COc1cc2c(cc1NC(=O)Nc1ccc(C)cc1)oc1ccccc12	8.5*	-1	7	0	-1	0	1
COCC#Cc1ccc2c(c1)O[C@H](CN(C)C(=O)c1ccccc1)[C@@H](C)CN([C@H](C)CO)S2(=O)=O	0	-1	-3	-1	.	.	.
O=C1OCC(CO)(CO)N=C1NNc1ccccc1Cl	9.0*	1	1	1	0	0	2
COc1ccc(C2=NN(S(=O)(=O)c3ccccc3)C(c3ccccc3)C2)cc1 (stereo unspecified)	0	-1	0	0	1	.	.
C[C@@H]1CN([C@H](C)CO)C(=O)c2cc(C#CC(C)(C)O)cnc2O[C@@H]1CN(C)C(=O)C1CC1	1	-1	2	-1	0	.	.
Fc1ccc(-c2nc3ccc(Br)cn3c2Cc2cccc(F)c2)cc1	4	-1	5	4	.	.	.
COc1ccc(-c2nc3c4ccccc4ccn3c2CN2CCCCC2)cc1	7.0*	-1	4	0	2	0	1
Cc1cccc(NC(=O)NCc2ccc3[nH]c(C)cc3c2)c1	5	-1	5	1	1	.	.
COCCc1ccc(OC2(C)CCN(Cc3cccn3-c3nccs3)C2)cc1 (stereo unspecified)	0	-1	-2	-1	.	.	.
CNc1nc(N)c([N+](=O)[O-])c(Nc2cccc(OC)c2)n1	1	-2	-1	.	.	.	.
CC(=O)Nc1sc2c(c1-c1nc3ccccc3s1)CCN(C(C)C)CC2	13*	1.1*	-1	.	.	1	15*
COc1ccc2nc(NC(=O)c3ccc(NC(=O)C4CCCO4)cc3)sc2c1 (stereo unspecified)	-1	0	0	-1	0	.	.
Cc1nc(-c2ccccc2)sc1C(=O)O	-1	-1	0	1	0	.	.
CC(=NN1CCN(c2ccccn2)CC1)c1ccccc1O	-2	-1	4	0	.	.	.
O=C(/C(=C(\[O-])c1ccccc1)[n+]1ccc2ccccc2c1)c1ccc(Cl)cc1	9.8*	0	0	0	3	0	5
Cc1ccc(S(=O)(=O)N/N=C\C=C\c2ccccc2)cc1	6.7*	-1	3	1	0	0	0
SMILES	hcDAF-12 act	ssDAF-12 act	hgDAF12 agonist	DAX1 inh-1	DAX1 inh-2	LXRb hcDAF ctr	hcDAF12 conf
Cn1c(C(C#N)C(=O)c2ccco2)nc2ccccc21 (stereo unspecified)	7.2*	1	4	2	1	0	9.6*
O=C(Nc1ccc(OC(F)F)c(Cl)c1)c1cccc(OC(F)F)c1	.	.	.	.	-1	.	.
Cc1ccc(-c2nc3c4ccccc4ccn3c2CN2CCCCC2)cc1	6.7*	0	2	0	3	0	6
O=C(Cn1cnc2sc(-c3ccccc3)cc2c1=O)N1CCOCC1	-1	-1	1	0	0	.	.
CC(C)c1ccc(NC(=O)c2sccc2-n2cccc2)cc1	11*	0	12*	1	0	0	8.9*
N#CC1=C(N)C(C#N)(C#N)C2(C(=O)Nc3ccccc32)C2CCCC=C12 (stereo unspecified)	6.8*	0	-1	1	-2	0	1
N/C(=N\N=C\c1ccc(O)cc1)c1nonc1N	7.9*	0	16*	4	3	1	5
CN(C)S(=O)(=O)c1ccc(-c2cn3ccccc3n2)cc1	0	0	8	1	1	.	.
O=C(CCC(=O)NCCCc1ccccc1)NCCCc1ccccc1	7.7*	-1	2	0	1	0	0
COc1ccccc1CNC(=O)N1CCN(Cc2nc3ccccc3c(=O)[nH]2)CC1	-2	-1	-1	0	.	.	.
CCS(=O)(=O)Nc1ccc2c(c1)C(=O)N(C)[C@@H]1CC[C@H](CC(=O)OC)O[C@H]1CO2	1	-1	1	1	.	.	.
O=C1c2cccc3cccc(c23)C(=O)N1c1ccccc1Cl	-3	-1	-4	-1	-1	.	.
CCOC(=O)c1sc(NC(=O)c2cc3ccccc3o2)nc1C	1	-1	4	3	1	.	.
Cc1ccc2[nH]cc(CCNC(=O)c3ccc4c(c3)OCO4)c2c1	-2	-1	1	0	-1	.	.
CCOC(=O)CSc1nc2cccnc2n1C	-1	-1	-1	0	-1	.	.
Cc1cccc(Nc2nn3c(=O)c4ccccc4nc3s2)c1	2	-1	5	0	2	.	.
Cc1ccc(NC(=O)/C=C/C(=O)O)c([N+](=O)[O-])c1	2	-1	0	0	2	.	.
O=C1[C@@H](C2CC2)[C@@H]2c3ccccc3C=NN2[C@@H]2c3ccccc3C=NN12	0	-1	-1	-1	.	.	.
Nc1nc2ccc(C(=O)Nc3ccccc3)cc2s1	11*	1.9*	11*	1	3	1	7.7*
O=C(N/N=C/c1cc2ccccc2[nH]1)c1ccccc1Cl	6.6*	0	6	0	2	0	4
